Assay results: PubChem BioAssay (EPA / NIEHS)
Records with an inconclusive call do not appear. Calls of active or inactive are those of the source. The calls were made as follows, unless noted: active = hit-call score of the fitted dose curve at least 0.9, where 1 is the maximum; inactive = score below 0.9.

biological target: human Vitamin D Receptor (VDR), VDR (gene 7421) (UniProt P11473); assay: ATG_VDR_TRANS: Attagene TRANS-FACTORIAL HepG2 Assay for human Vitamin D Receptor (VDR) (AID 2283022; active = hit-call score of the fitted dose curve at least 0.9, where 1 is the maximum); details: not given
Method in brief: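 Transactivation by an exogenous VDR-Gal4 chimera in transiently transfected HepG2 cells was measured as reporter transcript level 24 hours after chemical treatment. RT-PCR products were analysed by capillary electrophoresis and fitted in the positive direction relative to DMSO.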

human Vitamin D Receptor (VDR), VDR (gene 7421), sequence (P11473 whole entry, looked up, the tested form may be a part): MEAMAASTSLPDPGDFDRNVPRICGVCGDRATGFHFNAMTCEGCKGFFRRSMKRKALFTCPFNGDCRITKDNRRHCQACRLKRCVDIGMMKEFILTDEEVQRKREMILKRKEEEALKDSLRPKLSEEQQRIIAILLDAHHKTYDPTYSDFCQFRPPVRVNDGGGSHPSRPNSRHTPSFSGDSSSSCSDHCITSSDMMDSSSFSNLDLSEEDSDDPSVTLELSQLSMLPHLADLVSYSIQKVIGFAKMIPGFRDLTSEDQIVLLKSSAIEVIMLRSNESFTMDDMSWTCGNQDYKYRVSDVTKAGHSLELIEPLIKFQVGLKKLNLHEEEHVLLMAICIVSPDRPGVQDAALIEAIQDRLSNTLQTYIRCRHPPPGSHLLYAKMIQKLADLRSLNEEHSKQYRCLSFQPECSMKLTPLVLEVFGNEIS

SMILES | outcome
CC(C)c1ccc(O)cc1 | inactive
CC(C)CCCCCCCOP(=O)(Oc1ccccc1)Oc1ccccc1 | inactive
CCC1CCC(=O)O1 (centres undefined) | inactive
CC[N+](=O)[O-] | inactive
CCC[N+](=O)[O-] | inactive
CC(C)(O)C#N | inactive
CSc1nc(N=[N+]=[N-])nc(NC(C)C)n1 | inactive
CC=Cc1ccc2c(c1)OCO2 | inactive
O=C1Nc2ccc(Cl)cc2C(c2ccccc2)=NC1O (centres undefined) | inactive

read-out: not listed separately; assay: BSK_3C_SRB: Viability Assessment in the BioMAP Diversity Plus: 3C Assay (AID 2283023); details: primary human endothelial cells (HUVEC);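 also: fitted both ways against DMSO so a hit may be signal rise or drop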
Method in brief: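 Cytotoxicity readout in parallel HUVEC 3C cultures: after 24 h compound exposure, cells fixed with 10% TCA, stained with 0.1% SRB and read at 560 nm. Gain or loss relative to DMSO fitted.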

SMILES | AC50 | outcome
O=C1C(Cl)=C(Cl)C(=O)C(Cl)=C1Cl | 4.97 µM (active) | 
N#CCCCCC#N |  | inactive
CC(C)(c1cc(Cl)c(O)c(Cl)c1)c1cc(Cl)c(O)c(Cl)c1 | 9.54 µM (active) | 
COCC(=O)N(c1c(C)cccc1C)N1CCOC1=O |  | inactive
CC(C)CCCCCCCOP(=O)(Oc1ccccc1)Oc1ccccc1 | 9.85 µM (active) | 
C=CCN(CC=C)C(=O)C(Cl)Cl |  | inactive
c1ccc(Nc2ccc3ccccc3c2)cc1 | 30.2 µM (active) | 
Cc1ccc(OP(=O)(Oc2ccc(C)cc2)Oc2ccc(C)cc2)cc1 (tested in a mixture with another compound) | 9.68 µM (active) | 
O=S(=O)(c1ccccc1)c1ccccc1 |  | inactive
CC(=O)/C=C/c1ccccc1 |  | inactive

read-out: Matrix Metallopeptidase 1 (MMP1), MMP1 (gene 4312); assay: BSK_BE3C_MMP1: BioMAP Diversity Plus: BE3C Assay for Matrix Metallopeptidase 1 (MMP1) Biomarker Activity (AID 2283024); details: primary human bronchial epithelial cells; actives raise or lower the signal
Method in brief: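 ELISA measurement of MMP-1 after 24 h compound exposure of primary human bronchial epithelial cells. Changes in either direction fitted relative to DMSO; parallel SRB staining checked overt cytotoxicity.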

SMILES | AC50 | outcome
O=C1C(Cl)=C(Cl)C(=O)C(Cl)=C1Cl | 33.9 µM (active) | 
N#CCCCCC#N |  | inactive
CC(C)(c1cc(Cl)c(O)c(Cl)c1)c1cc(Cl)c(O)c(Cl)c1 | 9.58 µM (active) | 
COCC(=O)N(c1c(C)cccc1C)N1CCOC1=O |  | inactive
CC(C)CCCCCCCOP(=O)(Oc1ccccc1)Oc1ccccc1 |  | inactive
C=CCN(CC=C)C(=O)C(Cl)Cl |  | inactive
c1ccc(Nc2ccc3ccccc3c2)cc1 |  | inactive
Cc1ccc(OP(=O)(Oc2ccc(C)cc2)Oc2ccc(C)cc2)cc1 (tested in a mixture with another compound) | 3.35 µM (active) | 
O=S(=O)(c1ccccc1)c1ccccc1 |  | inactive
CC(=O)/C=C/c1ccccc1 |  | inactive

read-out: not listed separately; assay: BSK_3C_Vis: BioMAP Diversity Plus: 3C Assay for Morphology Visualization (AID 2283025); details: primary human endothelial cells (HUVEC);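 also: fitted both ways so gain or loss versus DMSO counts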;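 as to AC50: light microscopy image of cell morphology used as background control; cells imaged 24 h after dosing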
Method in brief: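 Light-microscopy visualization of HUVEC cultures at 24 h post-treatment, with DMSO as baseline for bidirectional fitting.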

SMILES | AC50 | outcome
O=C1C(Cl)=C(Cl)C(=O)C(Cl)=C1Cl | 4.54 µM (active) | 
N#CCCCCC#N |  | inactive
CC(C)(c1cc(Cl)c(O)c(Cl)c1)c1cc(Cl)c(O)c(Cl)c1 | 39.6 µM (active) | 
COCC(=O)N(c1c(C)cccc1C)N1CCOC1=O |  | inactive
CC(C)CCCCCCCOP(=O)(Oc1ccccc1)Oc1ccccc1 | 5.61 µM (active) | 
C=CCN(CC=C)C(=O)C(Cl)Cl |  | inactive
c1ccc(Nc2ccc3ccccc3c2)cc1 | 8.8 µM (active) | 
Cc1ccc(OP(=O)(Oc2ccc(C)cc2)Oc2ccc(C)cc2)cc1 (tested in a mixture with another compound) | 37.5 µM (active) | 
O=S(=O)(c1ccccc1)c1ccccc1 |  | inactive
CC(=O)/C=C/c1ccccc1 |  | inactive
